The list is not random: actives were taken first. Their share in the collection is about 1.3%.
BRCA1 expr act = qHTS Assay to Identify Small Molecule Activators of BRCA1 Expression; MCF7-BRCA1-FFLuc reporter, luminescence, 48 h; response scale: scaled: vehicle 0%, 10 µM genistein 100%; Potency, µM (titrated, usually from 46.1 µM), for inactives: at the highest dose activation, actives largely listed as activators; hit rate 1.1% among 380,000; note: potency is the fitted concentration of half-maximal effect; nearly all actives have a fitted effect of over 80% in size
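Luminescence from a BRCA1-driven firefly luciferase in MCF7 cells was read after 48 h compound exposure at 37 C. Data normalized against DMSO and a 10microM genistein activation control, then curve-fitted across the titration.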
p53 reactivation = qHTS assay for re-activators of p53 using a Luc reporter; H1299 p53-A138V BP100-luciferase reporter, luminescence, 24 h; Potency, µM (highest dose often 92.2 µM), for the others: at the highest dose activity change, positive = activation, hits mostly activators; hit rate 0.063% among 320,000; AID 504706, 2011; note: potency is the fitted concentration of half-maximal effect; % of control where 0% means no effect; nearly all actives have a fitted effect of over 45% in size
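H1299 (p53-null), stable ts p53-A138V + BP100-Luc; 1000 cells/well, Opti-MEM/10% FBS; cpd 4 pt, 1:5; 24 h, 37 deg C, 5% CO2; detection reagent 10 min RT; luminescence.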
IL-2 act = qHTS of IL-2 Activators; IL-2 activation reporter assay, cell-based qHTS; stimulated with anti-CD3/CD4/CD28 beads; in transgenic mouse T cells; activation, % (series mostly up to about 46 µM); hit rate 0.065% among 360,000; in the data active = activation above about 50%; inconclusive = mostly about 30% to 49%; note: 0% is about no effect
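Using fluorescent plate cytometry, EGFP and DsRed are detected in transgenic mouse T cells stimulated 18 h at 37 degrees C with antibody-coated beads after 60 min compound pretreatment.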
Mito fusion act = qHTS Assay for Small Molecule Inhibitors of Mitochondrial Division or Activators of Mitochondrial Fusion | Potency, µM (series often up to 46.1 µM), for the others: at the top dose growth rescue (activation), most hits filed as activators | S. cerevisiae fusion-defective mutant growth rescue, CellTiterGlo 48 h | hit rate 0.23% among 320,000; note: potency is the fitted concentration of half-maximal effect; % of control where 0% means no effect; nearly all actives have a fitted effect of over 45% in size
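Compounds are tested for their ability to restore growth of mitochondrial fusion-defective yeast strains at non-permissive 37C in YPEG medium over 48 hours. Viability is quantified by luciferase luminescence.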
TCR activator = Activators of T cell receptors: qHTS campaign; primary human leukocytes, anti-CD3, IL-2 HTRF, 48 h; Potency, µM (titrated, usually from 9.22 µM), without a hit: top-dose activation of IL-2 secretion, most hits filed as activators; 330,000 tested, under 10 active; note: % of control where 0% means no effect
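Primary human leukocytes incubated 48 hr with anti-CD3 beads plus compound, without co-stimulation. Secreted IL-2 measured by HTRF (europium cryptate/d2 anti-IL-2 pair, 320 nm excitation, 665 nm emission).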
* marks the source's active call; other numbers are inactive results; ? = inconclusive; . = no result shown; [ ] = another dose, or the depositor's remark. Unless noted, calls come from the whole dose curve; as a rule, active = well fitted curve in the direction sought with a large enough effect; inconclusive = small, poorly fitted or top-dose-only effect, or another doubt; inactive = no such curve, though single readings can be large; an effect the other way counts as inactive or inconclusive.

SMILES	BRCA1 expr act	p53 reactivation	IL-2 act	Mito fusion act	TCR activator
Cc1ccc(NC(=O)c2cnccn2)cc1	107.1%	23.3%	0.4	3.5%	-1.0%
Cc1nc(C(C)NC(=O)c2cc(COc3ccc(C)c(C)c3)on2)c(C)s1 (stereo not given)	5.62µM*	?	-0.6	8.9%	1.4%
COc1ccc(Nc2c3c(nc4ccc(NC(=O)c5cc(Cl)ccc5OC)cc24)CCCC3)cc1OC	-42.6%	.	.	.	.
c1ccc(CSc2ncnc3c2ncn3C2CCCCO2)cc1 (stereo not given)	?	.	0.5	.	16.5%
CCOC(=O)COc1ccc(CC)cc1C(=O)c1ccn2nc(-c3ccc(Cl)cc3)cc2n1	-13.4%	.	.	.	.
COc1cc2sc3cc(NCCCN4CCOCC4)ccc3c(=O)c2cc1OC	?	20.0%	-0.5	.	-1.5%
O=C(Nc1ccc2c(c1)OCO2)c1ccc2sc([C@@H]3O[C@H](CO)[C@@H](O)[C@H]3O)nc2c1	3.16µM*	.	1.1	.	.
CC1CN(C(=O)c2cc(S(=O)(=O)N3CCN(c4ccccc4)CC3)ccc2Cl)CC(C)O1 (stereo not given)	-26.6%	-5.6%	-6.1	9.1%	-17.9%
Oc1ccc(COC2CCCC2)c2cccnc12	.	.	.	3.4%	.
O=C(Cc1cccs1)N/N=C/C=C\c1ccco1	75.7%	14.1µM*	1.9	0.6%	5.8%[46.1 µM]
N#Cc1ccccc1OCc1nnc(-c2ccccc2Br)o1	?	?	0.5	11.8%	-32.9%
CN1CCCc2ccccc21	-5.7%	.	.	.	.
C/C(=N\NC(=O)c1cccs1)c1c(O)cc(C)oc1=O	3.55µM*	2.9%	-3.7	-0.4%	-7.2%
Cc1ccc(NC(=O)C2CCN(C(=O)c3cnn(-c4ccccc4)c3-n3cccc3)CC2)cc1C	-33.1%	.	.	.	.
O=C(Nc1ccc(F)cc1F)Nc1ccc(F)cc1F	10µM*	1.7%	-3.6	-2.7%	-3.0%
C/C(=N\NC(=O)c1cccs1)c1ccc2c(c1)OCO2	8.91µM*	14.7%	1.2	-3.4%	-14.5%
COc1ccc(/[N+]([O-])=C/c2ccco2)cc1	8.91µM*	?	2.2	-9.7%	5.2%
Cc1ccc(CONC(=O)c2ccccc2)cc1	2.24µM*	20.5%	-2.3	-7.1%	-2.6%
Cc1ccnc(NC(=O)CCNC(=O)c2ccc(Cl)cc2)c1	12.6µM*	0.6%	2.7	5.0%	-2.0%
c1ccc(-c2noc(C34CC5CC(CC(C5)C3)C4)n2)nc1	3.55µM*	?	1.9	13.1%	1.7%
Cc1ccc(S(=O)(=O)N2CCN(c3nc(-c4ccc(CN5CCNCC5)s4)nc4ccccc34)CC2)cc1	-12.1%	.	.	.	.
CO[C@@H]1[C@@H](OC2OC(C)C(OC3CC(C)(O)C(OC(=O)CC(C)C)C(C)O3)C(N(C)C)C2O)[C@@H](CC=O)C[C@@H](C)C(=O)/C=C\C2O[C@H]2C[C@@H](C)OC(=O)C[C@H]1OC(C)=O (stereo not given in full)	-1.1%	.	.	.	.
Cc1ccc2oc(-c3ccc(C)c(NC(=O)COc4ccc(Cl)cc4)c3)nc2c1	-1.5%	.	.	.	.
COc1cccc2cc(CC(=O)c3cc(C)ccc3C)c(=O)oc12	98.0%	11.9%	0.4	5.5%	-2.2%
CCCN1CNc2c(c(=O)[nH]c(=S)n2CCc2cccc(OC)c2)C1	2.1%	.	.	.	.
SMILES	BRCA1 expr act	p53 reactivation	IL-2 act	Mito fusion act	TCR activator
COc1ccc(CCn2c(=S)[nH]c(=O)c3[nH]cnc32)cc1OC	10.6%	.	.	.	.
CN(Cc1c(F)cccc1Cl)C(=O)CNC(=O)c1cccs1	11.2µM*	-0.4%	-2.0	3.8%	-4.0%
O=C(/C=C/c1cccs1)Nc1cccnc1	11.2µM*	?	1.3	0.1%	-2.0%[46.1 µM]
Cc1ccc(SCc2nc(-c3ccccn3)no2)cc1	5.01µM*	?	-1.7	-2.7%	-2.8%
Cc1ccc(CONC(=O)c2ccc(Cl)cc2)cc1	8.91µM*	?	0.8	-0.3%	3.1%
CC(NS(=O)(=O)c1ccccc1[N+](=O)[O-])c1ccccn1 (stereo not given)	0.0%	.	.	.	.
Cc1ncc(C(=O)Nc2ccccc2)[nH]1	2.82µM*	.	0.3	.	-6.9%
COc1ccc(-c2nn(-c3ccccc3)cc2C#N)cc1	3.98µM*	12.8%	3.6	-2.3%	4.3%
COc1ccc(-c2cc(-c3ccccc3O)[nH]n2)cc1OC	?	?	-0.6	-8.3%	2.6%
CN(C(=O)CSc1ncnc2sccc12)C1CCS(=O)(=O)C1 (stereo not given)	-13.3%	8.6%	0.8	-4.5%	-3.9%
